In the library only some 8.9% were active in any assay of this set; here they are far more common.
MCF10A rereplic – induces DNA re-replication in MCF 10a normal breast cells | MCF 10A DNA re-replication, Hoechst nuclear intensity, 48 h | Potency, µM (doses to about 46.1 µM), without a hit: top-dose activity, positive = re-replication, usual class: activators | actives 2.9% (n = 350,000) | AID 624296; note: potency is the fitted concentration of half-maximal effect; % of control where 0% means no effect; nearly all actives have a fitted effect of over 50% in size
DRD3 antagonist – antagonists of human D3 dopamine receptor; max response, negative = inhibition, %; actives 2.5% (n = 360,000); P35462; D3R cells, DiscoveRx beta-arrestin luminescence, antagonist mode; stronger effect = lower value; AID 652054; in the data active = max response below about -50%; inconclusive = no clear call, values can overlap the other calls; note: % is set by controls: 0 for no effect and ±100 for the full control effect
Target sequence (P35462 whole entry, looked up): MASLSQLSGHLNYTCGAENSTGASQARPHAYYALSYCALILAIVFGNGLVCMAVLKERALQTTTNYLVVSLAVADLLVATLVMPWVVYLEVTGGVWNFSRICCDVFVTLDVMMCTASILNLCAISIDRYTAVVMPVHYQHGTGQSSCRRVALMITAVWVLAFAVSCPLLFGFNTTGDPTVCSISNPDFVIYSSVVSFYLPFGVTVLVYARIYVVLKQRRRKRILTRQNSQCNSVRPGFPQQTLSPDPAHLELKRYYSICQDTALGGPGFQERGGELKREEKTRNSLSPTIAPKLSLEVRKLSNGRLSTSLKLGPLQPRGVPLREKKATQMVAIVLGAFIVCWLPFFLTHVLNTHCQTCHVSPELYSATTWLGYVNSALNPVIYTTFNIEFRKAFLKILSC
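Cells plated overnight at 1500 cells/well, then exposed to library compounds with dopamine controls for 90 minutes at 37 degrees C. DiscoveRx reagent added for 30–60 minutes at room temperature; luminescence read, quantitative HTS format.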
D3 ag – agonists of human D3 dopamine receptor; P35462; D3R DiscoveRx beta-arrestin cells, luminescence, 90 min; max activation, %; actives 0.58% (n = 410,000); AID 652048; in the data active = max activation above about 30%; note: 0% is about no effect
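Cells at 1500/well, incubated overnight, then treated with pinned compounds (dopamine as control) for 90 min at 37 degrees C. DiscoveRx reagent added for 30 - 60 minutes at room temperature; luminescence read.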
KB-V1 cytotox – KB-V1 MDR subline cytotoxicity. Potency, µM (top dose mostly 46.1 µM), actives largely listed as cytotoxic. AID 1347076. KB-V1 MDR cells viability, CellTiter-Glo, 72 h. actives 3.4% (n = 400,000); note: potency is the fitted concentration of half-maximal effect; % is set by controls: 0 for no effect and ±100 for the full control effect; nearly all actives have a fitted effect of over 60% in size
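Readout: CellTiter-Glo luminescence, 10 min after addition. Cells: KB-V1 MDR subline, 72 h at 37 degrees C with compound. Analysis: corrected, normalized data fitted to concentration-effect curves.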
KB-3-1 cytotox – kills parental KB-3-1 adenocarcinoma cells | Potency, µM (doses to about 46.1 µM), most hits filed as cytotoxic | KB-3-1 viability, CellTiter-Glo ATP luminescence, 72 h | actives 1.4% (n = 400,000); note: potency is the fitted concentration of half-maximal effect; % is set by controls: 0 for no effect and ±100 for the full control effect; nearly all actives have a fitted effect of over 60% in size
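Cells are dispensed, compounds pinned in, plates held at 37 °C for 72 h, then CellTiter-Glo is added and luminescence read after 10 minutes. Cell line: parental KB-3-1 in phenol-red-free DMEM, 10% FBS.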
SW480 rerep – DNA re-replication induction in SW480 cells | actives 1.8% (n = 340,000) | AID 624297 | SW480 DNA re-replication, Hoechst DNA content imaging, 48 h | Potency, µM (top dose mostly 46.1 µM), without a hit: at the top dose re-replication activation, usual class: activators; note: potency is the fitted concentration of half-maximal effect; % of control where 0% means no effect; nearly all actives have a fitted effect of over 55% in size
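Readout is total intensity of Hoechst-stained nuclei, excited at 405 nm and collected at 500-530 nm. Compound treatment lasted 48 hr at 37 C in 5% CO2 before staining.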
Active calls of the source: *; i = inactive; u = inconclusive; x = not tested or not shown; [ ] = dose if it differs, or a comment. Unless noted, calls come from the whole dose curve; as a rule, active = well fitted curve in the direction sought with a large enough effect; inconclusive = small, poorly fitted or top-dose-only effect, or another doubt; inactive = no such curve, though single readings can be large; an effect the other way counts as inactive or inconclusive.

SMILES | MCF10A rereplic | DRD3 antagonist | D3 ag | KB-V1 cytotox | KB-3-1 cytotox | SW480 rerep
O=S(=O)(c1ccc2oc3ccccc3c2c1)N1CCOCC1 | 0% | 10 | -10 | 16µM* | i | -8%
COc1ccc(C2CC(=O)NC(NC(=O)c3ccc(Br)cc3)=N2)c(OC)c1OC (centres undefined) | x | x | 5 | x | x | x
CCOc1ccc(/C=C/C(=O)OCC(=O)NCCc2ccc(OCC)c(OCC)c2)cc1OC | 0% | 19 | 0 | i | i | -2%
CCn1c(=O)n(CC)c2cc(S(N)(=O)=O)c(C)cc21 | -3% | -17 | -6 | i | i | 2%
C=Cc1ccc(Cn2c(C(=O)O)c(CNCCc3ccccc3)c3ccc(C)cc32)cc1 | x | x | 0 | i | i | x
COc1ccc(N2CCN(c3ccnc4cc(Cl)ccc34)CC2)cc1 | u | 8 | 7 | u | i | 3%
COc1ccc(-c2ccc(/C=C3/C(=N)N4C(C)=CSC4=NC3=O)o2)c([N+](=O)[O-])c1 | 21µM* | -17 | -6 | u | i | 9%
NC(=O)c1nsc(C(=O)N(c2cccc(F)c2)C(C(=O)NC2CCCC2)c2ccco2)c1N (centres undefined) | 25% | 6 | 4 | i | i | u
Cc1ccc(C2CC(=O)C=C(Nc3ccc(Cl)cc3)C2)cc1 (centres undefined) | u | -26 | -4 | u | i | 6%
CCOc1ccc(C(=O)N2CCC(c3ccncc3)CC2)cc1 | x | x | -28 | i | u | x
CC(=O)N(CC(O)CO)c1c(I)c(C(=O)NCCO)c(I)c(C(=O)NCC(O)CO)c1I (centres undefined) | x | x | 4 | x | x | x
O=C(NCC1CCCO1)c1cc2n(n1)C(C(F)(F)F)CC(c1ccc(F)cc1)N2 (centres undefined) | 11% | -19 | 16 | 21µM* | i | -5%
O=c1c(Br)c(N2CCCC2)cnn1-c1ccccc1 | -1% | 15 | 0 | u | i | 0%
O=C(N/N=C/c1ccc(Cl)cc1)c1cc(-c2cccnc2)nc2ccccc12 | u | 7 | -2 | 9.2µM* | 9.2µM* | 4.1µM*
Cc1[nH]n(-c2nc(-c3cccc([N+](=O)[O-])c3)cs2)c(=O)c1C | 14% | 0 | -7 | 16µM* | i | -3%
CCc1c(C)c2ccccc2[nH]c1=O | x | x | x | 2.3µM* | 4.1µM* | x
COc1cc(CNn2nnnc2N)cc(Br)c1OCc1c(Cl)cccc1Cl | 5% | -1 | 0 | 21µM* | u | 2%
CN(C)C(CNC(=O)c1cc(S(=O)(=O)N(C)c2ccc(F)cc2)ccc1Cl)c1cccs1 (centres undefined) | 24% | 8 | 2 | 4.1µM* | u | 2%
CCOC(=O)N/N=C\c1ccc(-c2cc(Cl)ccc2Cl)o1 | u | -6 | 2 | i | i | -17%
C/C(=N/NC(N)=S)c1cc2ccc(O)cc2oc1=O | 18µM* | 38 | 8 | i | i | u
CC(=O)N1CCCc2cc(S(=O)(=O)N(C)CC(=O)Nc3ccc(F)c(Cl)c3)ccc21 | x | x | 7 | u | u | x
O=C(Nc1ccc(OC(F)(F)F)cc1)Nc1cccc([N+](=O)[O-])c1 | 12µM* | 16 | 1 | 16µM* | 12µM* | u
CCOC(=O)c1c(N)sc(C(O)(C(F)(F)F)C(F)(F)F)c1-c1ccc(F)cc1 | -189%[0.0737 µM] | u | 10 | i | i | 18µM*
CCOC(=O)c1c(NC(=O)Nc2ccc(C)cc2)sc2c1CCN(C)C2 | u | 0 | -9 | i | i | 18µM*
O=C(Nc1ccc(Cl)cc1)c1nc[nH]c1C(=O)NCc1ccccc1 | u | -22 | 7 | 16µM* | u | -13%[9.22 µM]
SMILES | MCF10A rereplic | DRD3 antagonist | D3 ag | KB-V1 cytotox | KB-3-1 cytotox | SW480 rerep
Cc1cccc(-c2ccc3[nH]c4c(c3c2)CCN2C[C@@H]([C@H](C)O)[C@@H](N(C)C(=O)NC3CCCCC3)C[C@@H]42)c1 | x | -19 | -8 | i | u | x
COc1ccccc1NC(=O)c1cc2c(=O)oc3ccc(C)cc3c2s1 | x | x | 3 | x | x | x
CC1CN(C(=O)Nc2ccc(C(=O)NCCc3ccc(Cl)cc3)cc2)c2ccccc2S1 (centres undefined) | x | x | -4 | i | i | x
COc1ccc(CCn2c(C)cc(C(=O)CN3C(=O)C(=O)N(Cc4ccco4)C3=O)c2C)cc1 | 12% | 3 | 0 | i | 5.8µM* | 143%
Cc1ccc2c(c1)CCCN2C(=O)CCc1nc2ccccc2c(=O)[nH]1 | u | 10 | -7 | u | u | 8.9µM*
C=CCn1c2ccccc2c2nnc(SCCN3CCCCC3)nc21 | 15% | u | -16 | i | u | -3%
OC(CNC1CCCCC1)COCCOc1ccc(Br)cc1 (centres undefined) | 16µM* | -5 | -5 | 23µM* | i | u
CC(C)N1C(=O)/C(=C\c2nc3ccccc3c(=O)n2-c2ccccc2)c2ccccc21 | u | 5 | -5 | u | u | 2.9µM*
O=C(NCCc1csc(-c2cccnc2)n1)c1cccc(Cl)c1 | -3% | 24 | 6 | u | i | 9%
COc1ccc(-c2nnc(CSc3ncnc4sc5c(c34)CCC5)o2)cc1OC | -2% | 25 | 4 | 21µM* | i | u
Cc1ccnc(NC(=O)C2CC(=O)N(c3ccc4c(c3)OCCO4)C2)c1 (centres undefined) | -11% | -14 | 2 | i | i | 2%
CCn1c(SCC(=O)N2CCCc3ccccc32)nc2ccccc2c1=O | 23µM* | 3 | 2 | 10µM* | i | 2%
COc1ccc(NS(=O)(=O)c2ccc3oc(SC4CCOC4=O)nc3c2)cc1 (centres undefined) | 2.9µM* | -18 | 11 | i | i | u
Cc1cc(/C([O-])=C(/C(=S)Nc2ccc(F)cc2)[n+]2ccccc2)c(C)n1-c1ccc(F)cc1 | 19% | u | -26 | 23µM* | i | 13%
Fc1ccc(-c2noc3ncnc(NCC4CCN(Cc5ccc(Cl)cc5)CC4)c23)cc1 | x | x | -24 | i | u | x
CCOC(=O)Cn1c(=O)n(C2CCCCC2)c2nc(-c3cccc(F)c3)nc(C(N)=O)c21 | x | x | -3 | i | i | x
CCCCC(=O)Nc1cccc(OCc2cc(=O)n3ccccc3n2)c1 | x | x | -7 | x | x | x
Cc1ccc(-c2cc(C(=O)NCc3ccccn3)c3ccccc3n2)cc1C | 5.8µM* | 7 | 3 | 15µM* | u | u
COc1ccc(C(=O)NCC(=O)OCC(=O)Nc2cccc(S(=O)(=O)N3CCCC3)c2)cc1 | -5% | -2 | -6 | i | i | 0%
